hcDAF-12 act: H. contortus DAF-12 activation, primary screen. AID 652067. HEK293 hcDAF-12 lit1-tk-luc reporter, luminescence; 0% DMSO, 100% Δ7-dafachronic acid. activation, % at 6.8 µM. actives 1.4% (n = 370,000);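 active = activation above the mean of all tested compounds plus 3 SD, cut at about 5.5% in these data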;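 also: 100% = response to 3 µM Δ7-dafachronic acid high control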
DAX1 inh-1: NR0B1 (DAX1) inhibition. inhibition, % at 6.75 µM. actives 0.99% (n = 340,000). P51843. AID 504766. HEK293 Gal4-DAX1 luciferase reporter, luminescence;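 active = inhibition above the mean over all tested compounds plus 3 SD, cut at about 4.2% in these data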;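 also: 0% = DAX1-transfected cells with DMSO and 100% = empty-vector control cells with DMSO; inhibition shows as a rise in luminescence from relieved DAX1 repression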
Target sequence (P51843 207-470 limits assumed): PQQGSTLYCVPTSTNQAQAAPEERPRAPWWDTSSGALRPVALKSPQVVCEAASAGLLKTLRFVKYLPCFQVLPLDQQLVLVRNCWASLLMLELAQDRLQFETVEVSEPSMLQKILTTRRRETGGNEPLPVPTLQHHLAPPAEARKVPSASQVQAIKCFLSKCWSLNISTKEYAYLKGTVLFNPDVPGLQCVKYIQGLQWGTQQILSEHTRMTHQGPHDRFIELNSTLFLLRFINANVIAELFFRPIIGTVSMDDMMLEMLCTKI
ssDAF12 agonist: activators of S. stercoralis DAF-12 nuclear receptor | actives 1% (n = 370,000) | activation, % at 6.8 µM | HEK293 ssDAF-12/GRIP1 lit1-tk-luc reporter, luminescence; % of 3 µM dafachronic acid response | AID 652126;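 active = activation above the mean over all tested compounds plus 3 SD, cut at about 0.9% in these data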;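 also: 0% = DMSO-only wells and 100% = 3 µM delta7-dafachronic acid wells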
hgDAF12 agonist: activates the H. glycines DAF-12 receptor ligand-binding domain; activation, % at 6.8 µM; actives 1.8% (n = 370,000); HEK293 GAL4-hgDAF12 UAS-luciferase reporter, agonist luminescence; normalized to butyrate control;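 active = activation above a cutoff set at the mean of all screened compounds plus 3 SD, cut at about 10% in these data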;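 also: 0% = DMSO wells and 100% = sodium butyrate wells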
DAX1 inh-2: blocks DAX1 repression of SF-1 activated StAR promoter; HEK293T StAR-luciferase reporter, SF-1/DAX-1 repression relief; inhibition, % at 6.8 µM; actives 1.1% (n = 370,000); AID 652010;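 active = inhibition above the mean over all tested compounds plus 3 SD, cut at about 3.6% in these data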;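 also: 0% = DAX-1 cells with DMSO and 100% = cells lacking DAX-1 with DMSO; higher inhibition means more luminescence from relief of DAX-1 repression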
* marks the source's active call; other numbers are inactive results; . = not tested or not shown. Sampled rows, rich in hits. Any-hit rate of the full collection: about 4.1%.

SMILES	hcDAF-12 act	DAX1 inh-1	ssDAF12 agonist	hgDAF12 agonist	DAX1 inh-2
O=C(CSc1ccccc1)N1CCC(Oc2cccnc2)CC1	-1	.	-1	9	1
CC(NC(=O)c1cc2ccccn2n1)c1ccccc1 (configuration not stated)	-1	.	-1	3	0
O=C(Nc1nc2cc3c(cc2s1)OCO3)C1CC1	-1	0	-2	3	0
Cc1cc(C(=O)CSc2nnc(-c3ccccc3)n2C)c(C)n1C	1	-1	-1	-1	0
COCCCN(C(=S)Nc1cc(C)cc(C)c1)C(C)c1ccncc1 (configuration not stated)	-1	-1	0.9*	-2	0
COP(=O)(CC(=O)O)C(CC(C)C)NC(=O)OCc1ccccc1 (configuration not stated)	-3	.	-1	1	0
Cc1ccc(/C(O)=C2\C(=O)C(=O)N(CCN(C)C)C2c2ccccc2F)cc1 (configuration not stated)	-1	4.6*	-1	-1	-1
COc1ccc(-c2nnc(-c3ccccc3)o2)cc1OC	1	2	0	10*	2
CCOC1=C2CN(S(=O)(=O)c3ccc(C)cc3)[C@H](c3ccccc3)C[C@H]2[C@H]2C(=O)N(c3ccccc3)C(=O)[C@H]2C1	0	.	-1	-1	4.0*
O=C(COc1ccc(S(=O)(=O)NCc2ccccc2)cc1Cl)NCc1ccccn1	-2	-2	-2	-2	0
CCOC(=O)C1=C(C)N=c2s/c(=C/c3ccc(OCC(=O)O)cc3)c(=O)n2C1c1ccc(OC)cc1OC (configuration not stated)	0	-1	1.8*	1	1
C=CCn1c(SCc2ccc(C#N)cc2)nnc1-c1ccco1	0	.	-1	2	-1
Fc1ccc(-c2nc3c4ccccc4ccn3c2Cc2ccsc2)cc1	4	.	1.1*	8	0
Cc1cc(C(=O)N/N=C/c2ccncc2)c(C)o1	-1	4.8*	-1	1	0
COC(=O)C1CN(Cc2cn(Cc3ccccc3)nn2)CCS(=O)(=O)N1Cc1ccc(OC)cc1 (configuration not stated)	-3	.	-1	6	-1
O=C1CC(Sc2nnc(-c3ccccc3O)o2)C(=O)N1c1ccccc1 (configuration not stated)	-2	2	-2	-3	0
Cc1cc(NC(=O)Cc2c(C)[nH]c3ccccc23)ccc1Oc1cccnc1	2	.	0	0	0
Cc1nc2nc(-c3ccccc3)nn2c(C)c1Cl	5.6*	2	0.9*	7	2
O=C(CN1CCOc2ccccc21)NC1CCCCCCC1	5.8*	4.8*	1	-1	0
c1ccc(-c2nnc(-c3ccccc3)o2)cc1	5.9*	4.6*	1.2*	12*	3
Cc1ccccc1C(=O)N[C@H](C(=O)N1CCC[C@H]1C(=O)NCCc1ccccc1Cl)C(C)C	0	.	-1	-1	0
O=C(Nc1nnc(-c2ccccc2)s1)c1ccccc1O	1	3	-1	4	1
COC(=O)[C@@H](Cc1ccccc1)NC(=O)[C@H]1O[C@@H](n2cnc3c(=O)[nH]c(N)nc32)[C@H](O)[C@@H]1O	0	.	-1	-1	0
CC(=O)Cn1nnc(-c2ccc(C(F)(F)F)cc2)n1	-1	3	-1	2	1
O=C(Nc1ccc(NC(=O)c2ccco2)cc1)c1ccco1	2	0	-1	7	4.4*
SMILES	hcDAF-12 act	DAX1 inh-1	ssDAF12 agonist	hgDAF12 agonist	DAX1 inh-2
CCC(=O)N1CCN=C1SCc1ccccc1Cl	4	4	-1	3	1
COc1cccc(-c2cc3nc4c(c(NCC(C)(C)CN(C)C)n3n2)CCCC4)c1	0	4.3*	-2	6	2
COc1ccc2ccccc2c1/C=N/N1C(=O)CSC1=S	1	-1	0	-1	0
O=C(O)c1ccc(NC2=C(Cl)C(=O)c3ccccc3C2=O)cc1	6.7*	3	0.9*	2	0
CN(C)c1nc(-c2ccccc2)ns1	0	1	-1	1	0
Cc1nnc(SCC(=O)N2CCN(C(=O)c3ccco3)CC2)n1C	0	4.7*	-1	1	-1
CCOC(=O)/C=C/c1ccc2oc3ccccc3c(=O)c2c1	5	1	2.0*	7	1

From PubChem BioAssay
